Experimental data as given in PubChem BioAssay (NCATS).
Inconclusive results are not listed. Activity calls are given as the source filed them. Calls follow the shape of the dose curve; as a rule, active = well fitted cell-killing curve with a large enough effect; inconclusive = small, poorly fitted or top-dose-only effect, or effect the other way; inactive = flat fitted curve, though single readings scatter.

Experiments:
Assay in all cases: Primary qHTS to identify gynecologic anti-cancer compounds using libraries of approved drugs and bioactive compounds (AID 1345084); also: nearly all actives have a fitted effect of over 55% in size
C33A = conditions: Gynecologic cancer cell panel viability, ATPlite luminescence, 48 h; series mostly up to 57.5 µM
In short: (§1)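 Cell viability after 48 h drug treatment, ATPlite luminescence readout; five doses.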

CAOV3 = conditions: Gynecologic cancer cell panel viability, ATPlite luminescence, 48 h; series mostly up to 57.5 µM
In short: as §1

CASKI = conditions: Gynecologic cancer cell panel viability, ATPlite luminescence, 48 h; series mostly up to 57.5 µM
In short: as §1

Es-2 = conditions: Gynecologic cancer cell panel viability, ATPlite luminescence, 48 h; series mostly up to 57.5 µM
In short: as §1

HeLa = conditions: Gynecologic cancer cell panel viability, ATPlite luminescence, 48 h; series mostly up to 57.5 µM
In short: as §1

Hek293T = conditions: Gynecologic cancer cell panel viability, ATPlite luminescence, 48 h, control line for the selectivity index; series mostly up to 57.5 µM
In short: as §1

JEG-3 = conditions: Gynecologic cancer cell panel viability, ATPlite luminescence, 48 h; series mostly up to 57.5 µM
In short: as §1

OV90 = conditions: Gynecologic cancer cell panel viability, ATPlite luminescence, 48 h; series mostly up to 57.5 µM
In short: as §1

PA-1 = conditions: Gynecologic cancer cell panel viability, ATPlite luminescence, 48 h; series mostly up to 57.5 µM
In short: as §1

SKOV3 = conditions: Gynecologic cancer cell panel viability, ATPlite luminescence, 48 h; series mostly up to 57.5 µM
In short: as §1

Tov-21-G = conditions: Gynecologic cancer cell panel viability, ATPlite luminescence, 48 h; series mostly up to 57.5 µM
In short: as §1

Tov112D = conditions: Gynecologic cancer cell panel viability, ATPlite luminescence, 48 h; series mostly up to 57.5 µM
In short: as §1
% is scaled to controls: 0 for no effect and ±100 for the full control effect.

CC(O)/C=C/C1(O)C(C)C(O)C(O[C@@H]2O[C@H](CO)[C@@H](O)[C@H](O)[C@H]2O)CC1(C)C (stereo partly drawn)
inactive: Potency (C33A) | Potency (CAOV3) | outcome (CASKI) | Potency (Es-2) | Potency (HeLa) | Potency (Hek293T) | Potency (JEG-3) | Potency (OV90) | Potency (PA-1) | Potency (SKOV3) | Potency (Tov-21-G) | Potency (Tov112D)

COC(=O)C(CC1(O)c2ccccc2N2C(=O)C(C)(C)N(O)C21)n1cnc2ccccc2c1=O (stereo not drawn)
inactive: Potency (C33A) | Potency (CAOV3) | outcome (CASKI) | Potency (Es-2) | Potency (HeLa) | Potency (Hek293T) | Potency (JEG-3) | Potency (OV90) | Potency (PA-1) | Potency (SKOV3) | Potency (Tov-21-G) | Potency (Tov112D)

C=CCC/C=C/C#CCCCCCCCC[C@H]1C(=O)O[C@H](C)[C@@H]1O
inactive: Potency (C33A) | Potency (CAOV3) | outcome (CASKI) | Potency (Es-2) | Potency (HeLa) | Potency (Hek293T) | Potency (JEG-3) | Potency (OV90) | Potency (PA-1) | Potency (SKOV3) | Potency (Tov-21-G) | Potency (Tov112D)

COc1cc(O)cc(C)c1C(=O)OC1C(CO)OC(n2ccc(=O)[nH]c2=O)C1OC(C)=O (stereo not drawn)
inactive: Potency (C33A) | Potency (CAOV3) | outcome (CASKI) | Potency (Es-2) | Potency (HeLa) | Potency (Hek293T) | Potency (JEG-3) | Potency (OV90) | Potency (PA-1) | Potency (SKOV3) | Potency (Tov-21-G) | Potency (Tov112D)

C[C@@H]1O[C@@H](OC(=O)Cc2ccccc2)[C@H](O)[C@H](O)[C@H]1O
inactive: Potency (C33A) | Potency (CAOV3) | outcome (CASKI) | Potency (Es-2) | Potency (HeLa) | Potency (Hek293T) | Potency (JEG-3) | Potency (OV90) | Potency (PA-1) | Potency (SKOV3) | Potency (Tov-21-G) | Potency (Tov112D)

CC1CCC2C(C)(C)C(O)C(O)CC2(C)C12Cc1c(O)cc(CO)c(C=O)c1O2 (stereo not drawn)
inactive: Potency (C33A) | Potency (CAOV3) | outcome (CASKI) | Potency (Es-2) | Potency (HeLa) | Potency (Hek293T) | Potency (JEG-3) | Potency (OV90) | Potency (PA-1) | Potency (SKOV3) | Potency (Tov-21-G) | Potency (Tov112D)

CC1(C)CC[C@]2(C(=O)O[C@@H]3O[C@H](CO)[C@@H](O)[C@H](O)[C@H]3O)CC[C@]3(C)C(=CCC4[C@@]5(C)CC[C@H](O[C@@H]6O[C@H](C(=O)O)[C@@H](O[C@@H]7O[C@H](CO)[C@@H](O)[C@H](O)[C@H]7O)[C@H](O)[C@H]6O[C@@H]6O[C@H](CO)[C@@H](O)[C@H](O)[C@H]6O)C(C)(C)C5CC[C@]43C)C2C1 (stereo partly drawn)
inactive: activity change, negative = cytotoxicity (C33A) -1.12% [at 11.6 µM] | activity change, negative = cytotoxicity (CAOV3) 5.45% [at 11.6 µM] | activity change, negative = cytotoxicity (CASKI) 8.01% [at 11.6 µM] | activity change, negative = cytotoxicity (Es-2) -12.1% [at 11.6 µM] | activity change, negative = cytotoxicity (HeLa) 0.908% [at 11.6 µM] | activity change, negative = cytotoxicity (Hek293T) 0.105% [at 11.6 µM] | activity change, negative = cytotoxicity (JEG-3) 18.6% [at 11.6 µM] | activity change, negative = cytotoxicity (OV90) 4.99% [at 11.6 µM] | activity change, negative = cytotoxicity (PA-1) 18.4% [at 11.6 µM] | activity change, negative = cytotoxicity (SKOV3) 10.3% [at 11.6 µM] | activity change, negative = cytotoxicity (Tov-21-G) -2% [at 11.6 µM] | activity change, negative = cytotoxicity (Tov112D) 6.91% [at 11.6 µM]

O=C(NC1Cc2ccccc2N(C[C@@H](O)CO)C1=O)c1cc2cc(Cl)sc2[nH]1 (stereo partly drawn)
inactive: Potency (C33A) | Potency (CAOV3) | outcome (CASKI) | Potency (Es-2) | Potency (HeLa) | Potency (Hek293T) | Potency (JEG-3) | Potency (OV90) | Potency (PA-1) | Potency (SKOV3) | Potency (Tov-21-G) | Potency (Tov112D)

CC1(C)CC[C@]2(C(=O)O[C@@H]3O[C@H](CO)[C@@H](O)[C@H](O)[C@H]3O)CC[C@]3(C)C(=CCC4[C@@]5(C)CC[C@H](O[C@@H]6O[C@H](C(=O)O)[C@@H](O)[C@H](O)[C@H]6OC6OC(CO)C(O)C(O)C6O)C(C)(C)C5CC[C@]43C)[C@@H]2C1 (stereo partly drawn)
inactive: activity change, negative = cytotoxicity (C33A) 0.935% [at 11.6 µM] | activity change, negative = cytotoxicity (CAOV3) 8.5% [at 11.6 µM] | activity change, negative = cytotoxicity (CASKI) 2.93% [at 11.6 µM] | activity change, negative = cytotoxicity (Es-2) 5.59% [at 11.6 µM] | activity change, negative = cytotoxicity (HeLa) 8.29% [at 11.6 µM] | activity change, negative = cytotoxicity (Hek293T) 25.2% [at 11.6 µM] | activity change, negative = cytotoxicity (JEG-3) 4.48% [at 11.6 µM] | activity change, negative = cytotoxicity (OV90) 1.96% [at 11.6 µM] | activity change, negative = cytotoxicity (PA-1) 17.8% [at 11.6 µM] | activity change, negative = cytotoxicity (SKOV3) 14.1% [at 11.6 µM] | activity change, negative = cytotoxicity (Tov-21-G) 6.86% [at 11.6 µM] | activity change, negative = cytotoxicity (Tov112D) 7.56% [at 11.6 µM]
